# Laboratory results as given in PubChem BioAssay (NCI).
# Compounds without any hit were thinned out: in the full panel of roughly 83,000, 20% have a hit.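 Compound tested at a single concentration for 48 hours in 96-well plates; a percent growth value below 10 was scored as active.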 A number with no mark means an inactive call. Active and inactive are the calls of the source.
# Assays:
# Assay in all cases: NCI-60 one-dose screen, 48 h (100 = growth as untreated, 0 = no growth, -100 = all killed)
# Details in all cases: 10 µM unless noted
# NCI-H23 lung = test system: NCI-H23 lung
# NCI-H226 lung = test system: NCI-H226 lung
# NCI-H322M lung = test system: NCI-H322M lung
# HOP-62 NSCLC = test system: HOP-62 NSCLC
# NCI-H460 lung = test system: NCI-H460 lung
# HOP-92 NSCLC = test system: HOP-92 NSCLC
# NCI-H522 lung = test system: NCI-H522 lung
# A549/ATCC NSCLC = test system: A549/ATCC NSCLC
# 786-0 renal = test system: 786-0 renal
# COLO 205 colon = test system: COLO 205 colon
# DU-145 prostate = test system: DU-145 prostate
# K-562 leukemia = test system: K-562 leukemia
# MALME-3M melanoma = test system: MALME-3M melanoma
# MDA-MB-231 breast = test system: MDA-MB-231 breast
# RXF 393 renal = test system: RXF 393 renal
# SF-268 CNS = test system: SF-268 CNS
# SF-295 CNS = test system: SF-295 CNS
# SF-539 CNS = test system: SF-539 CNS
# UACC-257 melanoma = test system: UACC-257 melanoma
# M14 melanoma = test system: M14 melanoma
Structure (SMILES),growth (NCI-H23 lung),growth (NCI-H226 lung),growth (NCI-H322M lung),growth (HOP-62 NSCLC),growth (NCI-H460 lung),growth (HOP-92 NSCLC),growth (NCI-H522 lung),growth (A549/ATCC NSCLC),growth (786-0 renal),growth (COLO 205 colon),growth (DU-145 prostate),growth (K-562 leukemia),growth (MALME-3M melanoma),growth (MDA-MB-231 breast),growth (RXF 393 renal),growth (SF-268 CNS),growth (SF-295 CNS),growth (SF-539 CNS),growth (UACC-257 melanoma),growth (M14 melanoma)
CC(C)Cc1ccc(C(C)C(=O)NCc2c[nH]c3ccc(Cl)cc23)cc1 (centres undefined),98%,92.3%,99.7%,99.7%,99.7%,79.8%,87.2%,89%,95.8%,107%,103%,71.3%,98.8%,82.2%,87.8%,89.3%,88.3%,100%,99.4%,92.4%
COc1ccc2c(c1)c(CC(=O)NCCOCCOCC(=O)Nc1ccc(OC)c(C(N)=O)c1O)c(C)n2C(=O)c1ccc(Cl)cc1,90.1%,91.5%,92.7%,88.8%,101%,91.3%,81.3%,85.7%,73.8%,109%,107%,91.5%,118%,92%,92.9%,88.9%,93.8%,99.9%,113%,
CCCN=C(N)c1ccc(NC(=O)c2ccc(C(=O)Nc3ccc(C(N)=NCCC)cc3)cc2)cc1,93.1%,73.4%,96.2%,86.2%,99.1%,88.6%,95%,97.4%,98.7%,70.5%,107%,91%,88.1%,96.6%,96.5%,95.8%,90.3%,92.8%,101%,98.4%
C=CCn1c(SCC(=O)Nc2ccc(C(=O)/C=C/c3cc(OC)c(OC)c(OC)c3)cc2)nnc1-c1cc(-c2ccc(S(C)(=O)=O)cc2)nc2ccccc12,85.6%,85.3%,93.5%,111%,97.2%,112%,86.5%,99.4%,93.6%,111%,94.5%,50.5%,89.3%,77.7%,60.9%,86.9%,97.4%,86%,102%,
CCCCCCNC(=O)Oc1ccc(/C(=C(/CC)Cc2ccccc2)c2ccc(OCCN(CC)CC)cc2)cc1,88%,89.3%,87.5%,88.8%,-41.3% (active),42.3%,74.5%,56.2%,63.7%,-48.6% (active),80.8%,-11.6% (active),17.4%,67.5%,60.2%,76.5%,102%,86.1%,86%,39.4%
O=S(=O)(c1ccc(N/N=C\c2ccccc2)cc1)c1ccc(N/N=C/c2ccccc2)cc1,43.6%,83.3%,80%,46.6%,40.4%,8.56% (active),60%,60%,83.4%,88.9%,69%,79.9%,55.4%,49.4%,72.8%,75.1%,58.2%,65.9%,80.5%,
CCCCCCN(C)Cc1ccc(OCCOc2ccc(CN(C)CCCCCC)cc2)cc1,11%,50%,3.16% (active),17.9%,-77.5% (active),-9.72% (active),35.3%,44%,-72.6% (active),-67.4% (active),50.1%,-20.7% (active),-80.6% (active),4.17% (active),-29.2% (active),45.5%,-51.9% (active),13.5%,-52.5% (active),-96.9% (active)
CC(O)(CO)c1ccccc1 (centres undefined),96%,99.6%,102%,96.9%,105%,94.2%,105%,99.2%,99%,103%,105%,120%,95.3%,97.7%,109%,101%,98.6%,92.4%,93.9%,
CCCCCCCC(=O)Nc1nc2[nH]c(CN3CCN(Cc4cccc(I)c4)CC3)c(CN3CCN(Cc4cccc(I)c4)CC3)c2c(=O)[nH]1,-24.5% (active),66.4%,-60% (active),-88.6% (active),-75% (active),-67.3% (active),-58.8% (active),-81.6% (active),-98% (active),-81.2% (active),-83.5% (active),-43.8% (active),-49.9% (active),-89.8% (active),-96.1% (active),-82.9% (active),-69.5% (active),-89.4% (active),-33% (active),-56.6% (active)
COc1cc2nc(-c3ccc(C(F)(F)F)cc3)cc(OCCN3CCC(O)CC3)c2cc1OC,88.9%,56.3%,68.8%,67.8%,44.5%,71.2%,79.6%,79.2%,78.7%,35.7%,58.8%,61.3%,83.6%,49.1%,61.2%,70%,80.4%,76.8%,92.3%,25.2%
C#CC(=O)Nc1cccc2c1cc(C)n2-c1nc2c(c(NCc3ccccc3)n1)CCCC2,-43.1% (active),-40.2% (active),-82.4% (active),-46.8% (active),-48.3% (active),-53.8% (active),-82.2% (active),-46.5% (active),-53.1% (active),-69.1% (active),-97.1% (active),-13.5% (active),-64.4% (active),-53% (active),-94.4% (active),-29.7% (active),-85.4% (active),-79.7% (active),-73% (active),-65.3% (active)
O=C(Nc1nc(-c2ccccc2Cl)cs1)c1cc(-c2ccccc2)nc2ccc(Cl)cc12,51.3%,74.3%,93.8%,84.6%,102%,42.8%,78.6%,99.7%,89.4%,87.6%,77.8%,25.2%,63.9%,46.8%,87.2%,44.7%,81.1%,-7.04% (active),84.6%,
N#Cc1ccc(-c2ccc3c(c2)NC(=O)/C3=C\c2ccc[nH]2)cc1,36.4%,58.1%,70%,84.4%,76.2%,36.4%,81.8%,104%,105%,93.9%,106%,105%,98%,45.9%,67.3%,96.6%,95.7%,101%,112%,102%
COc1cc(C(=O)c2cnc(-c3ccc4cc[nH]c4c3)[nH]2)cc(OC)c1OC,22.9%,26.2%,36.3%,12.7%,-9.07% (active),-2.58% (active),-17.4% (active),8.91% (active),-8.83% (active),-55.3% (active),-1.47% (active),8.98% (active),48.9%,-48% (active),34.4%,10%,5.4% (active),-5.7% (active),62.3%,
CCCCCCC/C=C/[C@H]1O[C@]2(O)C(=O)C=C3C[C@@H](O[C@@H]4O[C@H](CO)[C@@H](O)C(O)[C@@H]4O)C[C@@H]3[C@H]2C=C1C (some centres undefined),43.6%,-20.8% (active),54.3%,1.36% (active),38.3%,11.8%,-57.6% (active),59.8%,-52.4% (active),11.8%,20.6%,-5.09% (active),1.95% (active),-8.64% (active),-80.3% (active),21.8%,37.5%,-43.7% (active),-7.54% (active),-23.6% (active)
